# Data as given in PubChem BioAssay AID1159580 (chemical genetic matrix, 2015).
# Screen size: about 5,500 compounds; about 2,000 (36%) were called active. About 18% were inconclusive and are not listed. The list shows a part of the results. A number with no mark means an inactive call. Cut-off read from the data, not from the text of the source: active = normalized growth mostly below about 0.91 (no sharp cut-off); inconclusive = no clear call, values can overlap the other calls; inactive = mostly above about 0.92.
# Experiment: chemical genetic growth profiling, strain panel (AID 1159580);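 note: tested at 20 µM; growth read once vehicle control cultures reached saturation at 30 °C; 1 = growth at the plate median or of vehicle wells; lower values mean less growth of the strain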
# Settings: S. cerevisiae deletion strains, growth OD
# [1] = locus YAL013W, strain DEP1, hits give low values
# [2] = locus YDL101C, strain DUN1, hits give low values
# [3] = locus YDR150W, strain NUM1, hits give low values
# [4] = locus YGR078C, strain PAC10, hits give low values
# [5] = locus YHR030C, strain SLT2, hits give low values
# [6] = locus YJR075W, strain HOC1, hits give low values
# [7] = locus YMR263W, strain SAP30, hits give low values
# [8] = locus YMR307W, strain GAS1, hits give low values
# [9] = locus YNL128W, strain TEP1, hits give low values
# [10] = locus YNL153C, strain GIM3, hits give low values
# [11] = locus YPL055C, strain LGE1, hits give low values
# [12] = locus YPL241C, strain CIN2, hits give low values
# [13] = locus YAL040C, strain CLN3, hits give low values
# [14] = locus YER002W, strain NOP16, hits give low values
# [15] = locus YNL175C, strain NOP13, hits give low values
# [16] = locus YNL197C, strain WHI3, hits give low values
# [17] = locus YNL224C, strain SQS1, hits give low values
# [18] = locus YOR083W, strain WHI5 (second series), hits give low values
# [19] = locus YCL061C, strain MRC1 (second series), hits give low values
# [20] = locus YDR363W, strain ESC2, hits give low values
# [21] = locus YGR229C, strain SMI1, hits give low values
smiles,measurement,setting,value
O=C(c1c(F)cccc1F)N1CCN(C(=O)c2c(F)cccc2F)CC1,normalized growth,[1],1.01
same,normalized growth,"locus YBR229C, strain ROT2, hits give low values",0.987
same,normalized growth,[2],1
same,normalized growth,"locus YDL134C, strain PPH21, hits give low values",0.973
same,normalized growth,[3],1.02
same,normalized growth,"locus YEL061C, strain CIN8, hits give low values",0.945
same,normalized growth,[4],1.02
same,normalized growth,[5],1.11
same,normalized growth,"locus YHR087W, strain rtc3, hits give low values",0.98
same,normalized growth,"locus YJL187C, strain SWE1, hits give low values",1
same,normalized growth,"locus YJR043C, strain POL32, hits give low values",1.02
same,normalized growth,[6],0.988
same,normalized growth,"locus YKL190W, strain CNB1, hits give low values",0.984
same,normalized growth,"locus YLR039C, strain RIC1, hits give low values",1.09
same,normalized growth,"locus YLR058C, strain SHM2 (second series), hits give low values",0.985
same,normalized growth,"locus YLR085C, strain ARP6, hits give low values",0.951
same,normalized growth,"locus YLR262C, strain YPT6, hits give low values",1.06
same,normalized growth,"locus YML094W, strain GIM5, hits give low values",0.996
same,normalized growth,"locus YMR219W, strain ESC1, hits give low values",1
same,normalized growth,[7],0.99
same,normalized growth,[8],0.964
same,normalized growth,[9],0.978
same,normalized growth,[10],1.02
same,normalized growth,"locus YNL298W, strain CLA4 (second series), hits give low values",0.962
same,normalized growth,"locus YNL322C, strain KRE1, hits give low values",0.99
same,normalized growth,"locus YNR030W, strain Alg12, hits give low values",0.976
same,normalized growth,[11],0.98
same,normalized growth,[12],1.01
same,normalized growth,"locus YPR135W, strain CTF4, hits give low values",1.01
O=C(c1csc(-c2ccc(Cl)cc2)c1)N1CCCCC1,normalized growth,"locus YAR019C, strain CDC15, hits give low values",0.95
same,normalized growth,"locus YBL105C, strain PKC1, hits give low values",0.953
same,normalized growth,"locus YBR135W, strain CKS1, hits give low values",0.943
same,normalized growth,"locus YBR136W, strain MEC1, hits give low values",0.952
same,normalized growth,"locus YBR160W, strain CDC28, hits give low values",0.944
same,normalized growth,"locus YDL017W, strain CDC7, hits give low values",0.957
same,normalized growth,"locus YDL028C, strain MPS1, hits give low values",0.951
same,normalized growth,[2],0.946
same,normalized growth,"locus YDL108W, strain KIN28, hits give low values",0.953
same,normalized growth,"locus YDL132W, strain cdc53, hits give low values",0.941
same,normalized growth,"locus YDL214C, strain PRR2, hits give low values",0.849
same,normalized growth,"locus YDR052C, strain DBF4, hits give low values",0.952
same,normalized growth,"locus YDR054C, strain cdc34, hits give low values",0.935
same,normalized growth,"locus YDR226W, strain ADK1, hits give low values",0.948
same,normalized growth,"locus YDR477W, strain SNF1, hits give low values",0.851
same,normalized growth,"locus YER123W, strain YCK3, hits give low values",0.83
same,normalized growth,"locus YER133W, strain GLC7, hits give low values",0.857
same,normalized growth,"locus YFL009W, strain cdc4, hits give low values",0.942
same,normalized growth,"locus YFL029C, strain CAK1, hits give low values",0.944
same,normalized growth,"locus YFR003C, strain YPI1, hits give low values",0.96
same,normalized growth,"locus YFR019W, strain FAB1, hits give low values",0.882
same,normalized growth,"locus YFR028C, strain CDC14, hits give low values",0.948
same,normalized growth,"locus YGR040W, strain KSS1, hits give low values",0.844
same,normalized growth,"locus YGR052W, strain FMP48, hits give low values",0.918
same,normalized growth,"locus YGR092W, strain DBF2, hits give low values",0.834
same,normalized growth,[5],0.588 (active)
same,normalized growth,"locus YHR079C, strain IRE1, hits give low values",0.785
same,normalized growth,"locus YHR082C, strain KSP1, hits give low values",0.831
same,normalized growth,"locus YHR205W, strain SCH9, hits give low values",0.801
same,normalized growth,"locus YIL147C, strain SLN1, hits give low values",0.948
same,normalized growth,"locus YJL095W, strain BCK1, hits give low values",0.714
same,normalized growth,"locus YJL128C, strain PBS2, hits give low values",0.878
same,normalized growth,"locus YJL157C, strain FAR1, hits give low values",0.838
same,normalized growth,"locus YJR016C, strain ILV3, hits give low values",0.954
same,normalized growth,"locus YJR066W, strain TOR1 (second series), hits give low values",0.764
same,normalized growth,"locus YJR066W, strain TOR1, hits give low values",0.759
same,normalized growth,"locus YKL048C, strain ELM1, hits give low values",0.904
same,normalized growth,"locus YKL067W, strain YNK1, hits give low values",0.857
same,normalized growth,"locus YKL101W, strain HSL1, hits give low values",0.884
same,normalized growth,"locus YKL193C, strain SDS22, hits give low values",0.951
same,normalized growth,"locus YKL203C, strain TOR2, hits give low values",0.868
same,normalized growth,"locus YLR113W, strain HOG1, hits give low values",0.711 (active)
same,normalized growth,"locus YLR133W, strain CKI1, hits give low values",0.862
same,normalized growth,"locus YLR403W, strain SFP1, hits give low values",0.79
same,normalized growth,"locus YML070W, strain DAK1, hits give low values",0.847
same,normalized growth,"locus YMR001C, strain CDC5, hits give low values",0.94
same,normalized growth,"locus YMR205C, strain PFK2 (second series), hits give low values",0.866
same,normalized growth,"locus YMR277W, strain FCP1, hits give low values",0.944
same,normalized growth,"locus YNL006W, strain LST8, hits give low values",0.953
same,normalized growth,"locus YNL020C, strain ARK1, hits give low values",0.84
same,normalized growth,"locus YNL161W, strain CBK1, hits give low values",0.953
same,normalized growth,"locus YNL183C, strain NPR1, hits give low values",0.801
same,normalized growth,"locus YNL207W, strain RIO2, hits give low values",0.928
same,normalized growth,"locus YNL222W, strain SSU72, hits give low values",0.958
same,normalized growth,"locus YNL307C, strain MCK1 (second series), hits give low values",0.845
same,normalized growth,"locus YOL078W, strain AVO1, hits give low values",0.948
same,normalized growth,"locus YOL136C, strain PFK27, hits give low values",0.823
same,normalized growth,"locus YOR061W, strain CKA2, hits give low values",0.803
same,normalized growth,"locus YOR119C, strain RIO1, hits give low values",0.903
same,normalized growth,"locus YOR231W, strain MKK1, hits give low values",0.797
same,normalized growth,"locus YOR329C, strain SCD5, hits give low values",0.954
same,normalized growth,"locus YPL031C, strain PHO85, hits give low values",0.815
same,normalized growth,"locus YPL153C, strain RAD53, hits give low values",0.831
same,normalized growth,"locus YPL204W, strain HRR25, hits give low values",0.812
same,normalized growth,"locus YPL209C, strain IPL1, hits give low values",0.956
same,normalized growth,"locus YPL256C, strain CLN2, hits give low values",0.766 (active)
same,normalized growth,"locus YPR025C, strain CCL1, hits give low values",0.944
same,normalized growth,"locus YPR106W, strain ISR1, hits give low values",0.95
same,normalized growth,"locus YPR111W, strain DBF20, hits give low values",0.935
same,normalized growth,"strain NNK1, hits give low values",0.93
same,normalized growth,"strain TSCII, hits give low values",0.942
NC(CCCCCP(=O)(O)O)C(=O)O (stereo unspecified),normalized growth,[13],0.977
same,normalized growth,[3],0.989
same,normalized growth,[14],0.973
same,normalized growth,[15],1
same,normalized growth,[16],0.992
same,normalized growth,[17],1.01
same,normalized growth,[18],0.983
same,normalized growth,[11],0.999
same,normalized growth,[12],0.98
CCCCCCCCCCCCCCCCCC(=O)NCC(COP(=O)([O-])OCC[N+](C)(C)C)OCC (stereo unspecified),normalized growth,[13],0.0918 (active)
same,normalized growth,[19],0.0501 (active)
same,normalized growth,[3],0.0538 (active)
same,normalized growth,[20],0.0807 (active)
same,normalized growth,[14],0.0757 (active)
same,normalized growth,[21],0.0622 (active)
same,normalized growth,[6],0.0689 (active)
same,normalized growth,[7],0.0519 (active)
same,normalized growth,[8],0.0635 (active)
same,normalized growth,[9],0.0936 (active)
same,normalized growth,[10],0.0918 (active)
same,normalized growth,[15],0.0883 (active)
same,normalized growth,[16],0.0927 (active)
same,normalized growth,[17],0.0836 (active)
same,normalized growth,[18],0.116 (active)
same,normalized growth,[12],0.0483 (active)
CCCCCCCCCCCCCCCC(=O)NCC(COP(=O)([O-])OCC[N+](C)(C)C)OCC (stereo unspecified),normalized growth,[13],0.322 (active)
same,normalized growth,[19],0.155 (active)
same,normalized growth,[3],0.0974 (active)
same,normalized growth,[20],0.165 (active)
same,normalized growth,[14],0.0938 (active)
same,normalized growth,[4],0.971
same,normalized growth,[7],0.619 (active)
same,normalized growth,[15],0.0862 (active)
same,normalized growth,[16],0.373 (active)
same,normalized growth,[17],0.151 (active)
same,normalized growth,[18],0.223 (active)
same,normalized growth,[11],0.109 (active)
CCCCCCCCCCCCCCCCCCNC(=O)OCC(COP(=O)([O-])OCC[n+]1ccsc1)OC (stereo unspecified),normalized growth,[1],0.983
same,normalized growth,[13],1
same,normalized growth,[19],1
same,normalized growth,[20],1.03
same,normalized growth,[14],1.01
same,normalized growth,[21],0.936
same,normalized growth,[7],1
same,normalized growth,[8],0.968
same,normalized growth,[15],1.03
same,normalized growth,[16],1.06
same,normalized growth,[17],1.03
same,normalized growth,[18],1.01
same,normalized growth,[11],1.04
same,normalized growth,[12],1.01
